From PubChem BioAssay
The full list was thinned out, with hits kept by preference.
ST2 inh = inhibitors of human ST2 (IL1RL1) binding to IL-33; Q01638; AlphaLISA ST2-Fc/biotin-IL-33 interaction, 1 h; inhibition, % for hits at 17 µM; 78,000 tested, 2.3% active; AID 1259354; in the data active = inhibition above about 30%
Target sequence (Q01638 whole entry, looked up): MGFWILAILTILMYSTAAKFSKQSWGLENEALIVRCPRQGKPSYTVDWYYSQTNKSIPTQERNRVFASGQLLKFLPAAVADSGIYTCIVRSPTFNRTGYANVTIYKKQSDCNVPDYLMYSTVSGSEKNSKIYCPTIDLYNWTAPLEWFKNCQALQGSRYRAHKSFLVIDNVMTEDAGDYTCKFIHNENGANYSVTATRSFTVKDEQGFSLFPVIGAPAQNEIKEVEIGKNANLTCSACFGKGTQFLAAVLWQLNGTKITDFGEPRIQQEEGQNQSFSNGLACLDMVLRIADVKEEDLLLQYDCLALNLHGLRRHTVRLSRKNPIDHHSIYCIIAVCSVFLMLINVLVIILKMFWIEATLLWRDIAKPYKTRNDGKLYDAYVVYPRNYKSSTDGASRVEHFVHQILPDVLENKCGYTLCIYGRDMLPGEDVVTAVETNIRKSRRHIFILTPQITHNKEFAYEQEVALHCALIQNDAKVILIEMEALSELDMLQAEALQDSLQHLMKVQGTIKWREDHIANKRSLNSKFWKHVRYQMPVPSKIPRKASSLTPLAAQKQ
Active calls of the source: *; i = inactive; ! = a repeat was not active.

SMILES	ST2 inh
Cc1ccc(N=Cc2cc(Cl)cc([N+](=O)[O-])c2O)c(O)c1	35%*
C/C=C/C(=O)Nc1ccccc1-c1ccc(C(C)N2CCOCC2)cc1 (stereo not drawn)	i
O=C1C(=Cc2ccc(-c3ccc([N+](=O)[O-])cc3Cl)o2)C(=O)c2ccccc21	i
Cc1cc(NCCCN(C)C)n2c(nc3ccccc32)c1C#N	i
CCn1ccnc1CN(C)C(=O)[C@@]12CNC[C@@H]1CN(C(=O)COC)C2	i
O=C1CCCN1CCCn1cnc(-c2ccccc2)c1-c1ncc[nH]1	i
CC(=O)n1c2ccccc2c2c1c1ccccc1n2C	i
COc1ccc(N2C(=O)c3cccnc3C2=O)c(OC)c1	i
O=C(Nc1ccc(C(=O)N2CCOCC2)cc1)c1cccc(Cl)c1	i
CC(C)C[C@H]1CN(C(=O)c2ccc(-c3nnn(C)n3)cc2)CC[C@@]1(C)O	i
Nc1nonc1-c1noc(COc2ccc(F)cc2)n1	i
COc1ccc(OC)c(N=Cc2c(O)c(OC)cc(Br)c2Br)c1	i
COc1ccccc1-n1cc(C(=O)NCc2snnc2C)cn1	i
Cc1cccc(C(=O)n2nc(C)c(Sc3ccc([N+](=O)[O-])cc3)c2C)c1	30%*
Cc1ccnc(Nc2nc(-c3ccccn3)cs2)c1	i
O=C(CN1CCCC1)N1CCCc2c1c(=O)oc1ccc(O)cc21	i
Cc1ccsc1[C@@H]1CCN(C(=O)CCNC(=O)c2ccccc2F)C[C@H]1O	i
Cc1ccc(S(=O)(=O)NC2=NCN(C)CN2)cc1	i
Cc1cccc(C(=O)Nc2c(-c3cccs3)nc3ccccn23)c1	i
CC1CCN([C@@H]2[C@H](O)[C@H](CO)O[C@@H]2CNC(=O)c2cccs2)CC1	i
O=C(NCc1ccccc1)NS(=O)(=O)c1ccccc1Cl	i
Cc1ccc(Nc2nc(-c3ccc(F)cc3)cs2)cc1C	i
Cc1cc(C)c2c(=O)[nH]c(SCC(N)=O)nc2n1	i
COCCN(Cc1cccs1)C(=O)c1cccc(-n2cnnc2)c1	i
COc1ccc(-c2ccc[nH]2)cc1	42%*
SMILES	ST2 inh
O=C(/C=C/c1cc(F)ccc1F)NCC1Cc2cc(-c3cncnc3)cc(Cl)c2O1 (stereo not drawn)	i
CN(C)CCNc1ncnc2sc3c(c12)CCCC3	i
COc1ccc2cc3cc(C(=O)NCCCN4CCCCCC4)oc3nc2c1	31%*!
Cc1ccc(-c2nc3ccc(Br)cn3c2Nc2ccc3c(c2)OCO3)o1	i
Cn1cc(CC(=O)N2CCN(c3cccc(Cl)c3)CC2)c2ccccc21	i
O=C1OC(c2ccc(Cl)cc2Cl)=N/C1=C/c1ccco1	i
CC(=O)C1=C(c2ccccc2)C(=O)c2ccccc2C1=O	48%*
Cc1nn(CCCC(=O)NC2CCCCC2)c(C)c1[N+](=O)[O-]	i
O=C(c1ccccc1)c1ccc(OCCN2CCCC2)cc1	i
COc1cc(NC(=O)Cc2ccccc2)c(OC)cc1Cl	i
CC(O)c1nc2ccccc2n1Cc1ccccc1 (stereo not drawn)	36%*
CCOC(=O)c1c(NC(=O)c2ccco2)sc2c1CC(C)CC2 (stereo not drawn)	i
CC1CC(C)CN(C(=O)CSC2=Nc3ccccc3C3=NC(Cc4ccccc4)C(=O)N23)C1 (stereo not drawn)	i
COc1ccccc1N(CCCN1C(=O)c2cccc3cccc(c23)C1=O)C(C)=O	i
CN(C)C(C(=O)N1C[C@@H]2[C@H](C1)[C@H]1CC[C@@H]2O1)c1ccc2c(c1)OCO2 (stereo partly drawn)	50%*
COc1ccc(NC(=O)CN2C(=O)C(=O)c3ccccc32)c(OC)c1	i
COc1ccc(CN2C[C@H](O)C[C@H]2c2nc(-c3ccccc3)no2)c(OC)c1OC	i
CCOC(=O)Nc1ccc(C(C)CC)cc1 (stereo not drawn)	i
Cc1ccc(S(=O)(=O)N(c2ccccc2N2CCOCC2)C(F)F)cc1	i
O=[N+]([O-])c1ccc(Cl)c(N=Cc2ccc(Br)c([N+](=O)[O-])c2)c1	i
Cc1cccc2oc(-c3cccc(N=Cc4ccc(O)cc4O)c3)nc12	i
O=C(Cc1ccccc1)Nc1ccc(N2CCCC2)cc1	59%*
CCc1ccc(S(=O)(=O)N2CCCN(S(=O)(=O)c3ccc(CC)cc3)CC2)cc1	i
COc1ccc(N2C(=O)CC(Sc3ccccc3C(=O)O)C2=O)cc1 (stereo not drawn)	i
O=C(Cn1c(=O)n(Cc2ccccc2)c(=O)c2ccccc21)c1ccc(F)cc1	i
SMILES	ST2 inh
COc1ccc(C2CC(=O)C3=C(C2)Nc2ccccc2NC3c2ccc(C)o2)cc1 (stereo not drawn)	i
Cc1nc(-c2c(C)[nH]c3ccccc23)cs1	36%*
CCCOc1ccccc1NC(N)=Nc1nc(C)cc(C)n1	i
CCCC(=O)Nc1ccc(Nc2nc(C)cc(Nc3ccc(OC)cc3)n2)cc1	i
Cc1ccc2oc(/C=C/c3nc4cc(C)ccc4o3)nc2c1	i
CC(=O)c1cc2c(cc1NC(=O)c1cnn3c(C(F)(F)F)cc(-c4ccco4)nc13)OCO2	i
COc1ccc(CNC(=O)C2CCN(Cc3ccccc3F)CC2)cc1	i
CC1=NN(c2ccc(I)cc2)C(=O)/C1=C/c1ccc(N(C)C)cc1	38%*
Cc1ccc2nc(SCC(=O)Nc3ccc(F)c(F)c3)[nH]c2c1	i
CC(=O)Nc1ccc(Cc2ccc(NC(C)=O)c(C)c2)cc1C	i
CC1CCc2cc(F)ccc2N1C(=O)c1ccc([N+](=O)[O-])cc1 (stereo not drawn)	i
O=C(O)c1ccccc1N=Cc1nc(-c2ccccc2F)oc1O	i
Fc1ccc(-c2n[nH]c3c2CN(CCCc2cccnc2)CC3)cc1F	i
Cc1cc(C)n(CC(C)n2ccnc2-c2ccc(C(=O)O)cc2)n1 (stereo not drawn)	i
COc1cc(C2c3cc4c(c(OC5OC(CO)C(O)C(O)C5O)c3CC3COC(=O)C32)OCO4)cc(OC)c1OC (stereo not drawn)	i
CN(C)CC1(O)CCCN(C(=O)c2ccc(-c3cccc(F)c3)cc2)CC1 (stereo not drawn)	i
CN(CCc1ccccn1)[C@H]1[C@@H]2OC[C@@H](O2)[C@@H](NCc2ccc(F)cc2)[C@@H]1O	32%*
CCCOc1ccc(C2Oc3ccc(Br)cc3C=C2[N+](=O)[O-])cc1OC (stereo not drawn)	44%*
CC(C)(C)NC(=O)C1CCN(S(=O)(=O)c2ccc(Cl)cc2)CC1	i
CCOc1cc(/C=C(\C#N)c2nc(-c3ccc(OC)c(OC)c3)cs2)ccc1O	i
Cc1cc(C)c(NS(=O)(=O)c2ccc(NC(=O)c3ccccc3[N+](=O)[O-])cc2)c(C)c1	i
CCOc1ccc(-c2csc(Nc3ccc(F)cc3)n2)cc1[N+](=O)[O-]	i
CC(C(=O)N1CCN(c2cccc(Cl)c2)CC1)N1C(=O)c2ccccc2C1=O (stereo not drawn)	i
O=C(NC[C@H]1O[C@@H](CO)[C@@H](O)[C@H]1N1CCN(c2ccccc2)CC1)c1ccc(F)c(Cl)c1	i
CN(C)c1ccc(C(=O)Nc2nc3ccc(Cl)cc3s2)cc1	i
COc1ccc(N2CCCS2(=O)=O)cc1NC(=O)c1ccccc1Br	i
CCN(CC)c1ccc(CNc2ccc3c(c2)ncn3C(C)(C)C)cc1	40%*
